Results on 79 molecules are retold here after PubChem BioAssay AID651568 (National Center for Advancing Translational Sciences (NCATS), 2012).

Out of some 1,200 compounds screened, about 55 (5%) were called active. Not shown: some 15% with an inconclusive outcome. Calls follow the shape of the dose curve; as a rule, active = well fitted inhibition curve with a large enough effect; inconclusive = small, poorly fitted or top-dose-only effect; inactive = no such curve, though single readings can be large or run the other way. The list comes from a sample in which actives are over-represented; it also holds similar structures and randomly drawn compounds. Entries that show only a call come without a potency.
Potency is read from the fitted curve at half-maximal effect.

A short description of the assay: qHTS Assay to Find Inhibitors of Chronic Active B-Cell Receptor Signaling: Hit Validation in Renilla Reporter Assay. Also: nearly all actives have a fitted effect of over 70% in size. The note with it: TMD8 IkB-Renilla luciferase reporter, NF-kB signaling; series mostly up to 57.5 µM. In outline: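 Orthogonal secondary test of primary-screen hits in ABC-DLBCL cells carrying constitutively expressed IkB-Photinus and Renilla luciferase reporters, read by Dual-Glo luminescence; luciferases differ from the primary assay's click beetle enzymes, to exclude assay-specific artifacts.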
In general terms: In qHTS, concentration-response curves come from the screen itself.
Regarding `CCN(C(=O)COC(=O)c1cc([N+](=O)[O-])ccc1N1CCOCC1)c1ccccc1`, the Potency result was “inactive”.

In the case of `COc1cc(/C=N/N(C)c2ccccc2)ccc1O`, the Potency result was “inactive”.

In the case of `CC[C@]12c3[nH]c4cc(CCC(=O)N(C)C)ccc4c3CCN1C(=O)[C@@H](CC(=O)NCc1ccco1)C[C@@H]2C(=O)N1CCN(C(=O)c2ccco2)CC1`, the Potency result is “inactive”.

On to `N#Cc1ccc(-c2cccs2)nc1SCc1cccnc1`, for which the Potency result was “inactive”.

For `COC(=O)c1ccc(C)c(NS(=O)(=O)c2ccc(OC)cc2)c1`, the Potency entry is “inactive”.

On to `CC(=O)OCC(=O)[C@@]1(O)CC[C@H]2[C@@H]3CCC4=CC(=O)C=C[C@]4(C)[C@H]3[C@@H](O)C[C@@]21C`, for which the Potency result is “inactive”.

In the case of `Cc1ccc(C)c(Cn2c(=O)n(-c3ccc(CC(=O)NCc4ccco4)cc3)c(=O)c3sccc32)c1`, the Potency entry was “inactive”.

In the case of `CCC(=O)Nc1nonc1-c1nc2ccccc2n1Cc1cccc2ccccc12`, the Potency entry is “inactive”.

Take `S=c1nc2ccccc2c2nc(-c3ccccc3Cl)[nH]n12`: the Potency result is “inactive”.

For the molecule `Cc1cccc(-n2c3nc(=O)[nH]c(=O)c-3cc3cc([N+](=O)[O-])ccc32)c1`, the Potency is 26.9 µM (active).

Turning to `COc1cccc(C(=O)Nc2cc(NC(=O)c3cccs3)ccc2C)c1OC`, the Potency result was “inactive”.

For the molecule `COc1cc(NC(=S)NC(=O)c2ccccc2F)ccc1NC(=O)c1ccco1`, the Potency result was “inactive”.

On to `COC(=O)[C@@H]1[C@@H](C#N)C2(c3ccccc3-c3ccccc32)N(c2ccc(Cl)cc2)N1C#N`, for which the Potency is 4.78 µM (active).

As to `COc1ccc([C@H]2CC(=O)C=C(c3ccc(OC)cc3OC)C2)cc1`, the Potency result was “inactive”.

As to `COc1ccc(N(C(=O)c2ccccc2C)S(=O)(=O)c2cccs2)cc1`, the Potency result is “inactive”.

On to `COc1ccccc1/C=N/NC(=S)Nc1cccnc1`, for which the Potency result is “inactive”.

For the molecule `CCn1c2ccccc2c2cc(NC(=O)c3cc(OC)cc(OC)c3)ccc21`, the Potency entry was “inactive”.

With `S=c1[nH]nc(-c2ccco2)n1/N=C/C(Cl)=C/c1ccccc1`, the Potency was 26.9 µM (active).

For `CCOc1ccc(NC(=O)c2cc(OC)nc3ccccc23)cc1`, the Potency entry was “inactive”.

Consider `O=C(CSc1nc2ccccc2c(=O)n1-c1ccccc1F)NC1CC1`, for which the Potency result was “inactive”.

Take `COc1ccc(S(=O)(=O)N2CCCCC2)cc1NS(=O)(=O)c1cc(Cl)ccc1Cl`: the Potency result is “inactive”.

For `c1ccc(C2=Nn3c(nnc3-c3n[nH]c4c3CCC4)SC2)cc1`, the Potency entry is “inactive”.

For `CCOc1ccc(S(=O)(=O)Nc2ccc3oc(C)c(C(=O)OCCOC)c3c2)cc1`, the Potency result is “inactive”.

`COc1cccc(N2CC(O)=C(c3nc4ccccc4s3)C2=N)c1`: the Potency entry was “inactive”.

With `ClCc1nc2ccccc2c2ccccc12`, the Potency was 23.9 µM (active).

As for `COc1cc2c(cc1OC)-c1cc(Nc3ccc(C)cc3)nc(=O)n1CC2`, the Potency entry is “inactive”.

With `CCc1ccc(CNC(=O)Cc2ccc(NC(=O)C3=C(C)OCCS3)cc2)cc1`, the Potency entry was “inactive”.

With `Cc1ccc(C)c(NS(=O)(=O)c2ccc(-c3cnc(C4CC4)o3)cc2)c1`, the Potency entry was “inactive”.

As for `COc1ccc(NC(=O)C(=O)c2cn(CC(=O)N3CCCC3)c3ccccc23)cc1`, the Potency result was “inactive”.

Take `COc1ccccc1NC(=O)COc1ccc(-c2nn(C)c(=O)c3ccccc23)cc1`: the Potency result was “inactive”.

For `CCOc1cc(Br)c(C=O)cc1OCC`, the Potency result is “inactive”.

Regarding `O=C(/C=C\c1ccco1)Nc1cc([N+](=O)[O-])ccc1F`, the Potency result is “inactive”.

Regarding `C=CCn1c(SCC(=O)Nc2cccc(S(N)(=O)=O)c2)nc2sc(C)c(C)c2c1=O`, the Potency entry is “inactive”.

`COc1ccc(C2CC(c3ccc(OC)c(OC)c3)=NN2C(=O)c2ccccc2)cc1` (centres undefined): the Potency result is “inactive”.

Consider `CCOc1ccc(N(CC(=O)Nc2ccccc2C)S(=O)(=O)c2c(C)noc2C)cc1`, for which the Potency entry was “inactive”.

Turning to `O=C(NN=C1CCCC1)c1n[nH]c2c1CCCC2`, the Potency entry is “inactive”.

As to `COc1ccc(Nc2cc3n(c(=O)n2)CCc2cc(OC)c(OC)cc2-3)c(C)c1`, the Potency entry is “inactive”.

Consider `COc1ccc(-c2cnnn2-c2ccc(N)cc2)cc1OC`, for which the Potency entry was “inactive”.

As for `COc1cc2c(cc1OC)-c1cc(NC3CCCCCC3)nc(=O)n1CC2`, the Potency entry is “inactive”.

As to `CC(=O)N1CC(=O)N=C1SCC(=O)Nc1nc(C)c(-c2ccccc2)s1`, the Potency result was “inactive”.

Regarding `CCC(=NCCc1c(C)[nH]c2ccc(C)cc12)C1=C(O)CC(c2ccccc2)CC1=O` (centres undefined), the Potency entry was “inactive”.

Turning to `O=C(Cc1ccc(-n2c(=O)c3ccccc3n(Cc3ccccc3F)c2=O)cc1)NCC1CCCO1` (centres undefined), the Potency result is “inactive”.

On to `COc1ccccc1-c1nnc2sc(-c3ccc(N(C)C)cc3)nn12`, for which the Potency result is “inactive”.

`Cc1ccc(/C=C/C(=O)c2nc3ccccc3[nH]2)cc1`: the Potency is 16.9 µM (active).

With `C#C[C@]1(O)CC[C@H]2[C@@H]3CCc4cc(O)ccc4[C@H]3CC[C@@]21C`, the Potency result is “inactive”.

In the case of `COc1cc(C2C(C#N)=C(N)Oc3cc(N)ccc32)cc(OC)c1OC` (centres undefined), the Potency entry was “inactive”.

On to `CCOc1nc(OCC)nc(N2CCC(C)CC2)n1`, for which the Potency entry is “inactive”.

`Cc1ccc2c(c1)C(=O)C(=O)N2CC1COc2ccccc2O1` (centres undefined): the Potency entry is “inactive”.

In the case of `COc1ccc(/C=N/NC(=O)CCn2cnc(-c3ccccc3)c2-c2ccccc2)cc1`, the Potency was 26.9 µM (active).

As to `COc1cc(OC)cc(C(=O)NCC(=O)Nc2ccc(-c3ccccc3)cc2)c1`, the Potency entry was “inactive”.

With `O=C(CCl)Nc1cc(S(=O)(=O)N2CCCCCC2)ccc1Cl`, the Potency result was “inactive”.

`O=C(N/N=C/c1ccc(Cl)cc1)c1n[nH]c2c1CCCC2`: the Potency result is “inactive”.

For `COc1ccc(C(=O)n2c(-c3ccco3)nc3ccccc32)cc1`, the Potency result was “inactive”.

As for `Cc1ccc(N2C(=O)c3cccc4c(N)ccc(c34)C2=O)c2cccnc12`, the Potency entry was “inactive”.

With `COc1cc(/C=N/NC(=O)NC2CCCCC2)ccc1O`, the Potency result was “inactive”.

For `CCC1=Nc2cc(C(=O)NCc3ccco3)ccc2Sc2ccc(C)cc21`, the Potency entry was “inactive”.

Turning to `COc1ccc(-c2c(C)c3ccc(O)cc3oc2=O)cc1OC`, the Potency entry was “inactive”.

For the molecule `CCCc1noc2c1C(c1ccoc1)C(C#N)=C(N)N2` (centres undefined), the Potency was 23.9 µM (active).

For `COc1ccc(/C=C/C(=O)Nc2cc(S(=O)(=O)N3CCOCC3)ccc2OC)cc1`, the Potency result was “inactive”.

As to `CCSc1nc(-c2ccccc2)nc(C(Cl)Cl)n1`, the Potency was 2.69 µM (active).

As to `CCCC(=O)Nc1ccc2c(c1)nc(CN1CCN(C(=O)OCC)CC1)n2CC`, the Potency entry is “inactive”.

`CCCc1nc([N+](=O)[O-])c(S(=O)(=O)c2ccccc2)n1CC(C)C`: the Potency is 30.1 µM (active).

As to `COc1cc(/C=C2\N=C(c3ccccc3)NNC2=O)cc(OC)c1OC`, the Potency entry is “inactive”.

In the case of `O=C(Oc1ccc2ccc(OC(=O)N3CCOCC3)cc2c1)N1CCOCC1`, the Potency entry was “inactive”.

Regarding `CCOC(=O)C(C)N1C(=O)S/C(=C/c2ccc3c(c2)n(C)c(=O)n3C)C1=O` (centres undefined), the Potency result was “inactive”.

Take `Cc1ccc(C(=O)Sc2cccccc2=O)cc1`: the Potency was 6.75 µM (active).

Consider `CCOc1ccccc1NS(=O)(=O)c1ccc(-c2cnc(C3CC3)o2)cc1`, for which the Potency entry was “inactive”.

Turning to `CCCCn1c(SCC(=O)c2cc(OC)ccc2OC)nc2cc(S(N)(=O)=O)ccc21`, the Potency entry is “inactive”.

In the case of `CCOC(=O)c1c(C)c(C(=O)OCC)n(C)c1C`, the Potency result was “inactive”.

Take `COc1ccc(C(=O)/C=C/c2ccc(OC)c(Cn3nnc4ccccc43)c2)cc1`: the Potency was 9.53 µM (active).

Turning to `CN(C)/C=N/c1sc2c(c1C#N)CCCC2`, the Potency result is “inactive”.

Consider `O=C(/C=C/c1ccc(O)cc1)c1ccc(O)cc1O`, for which the Potency is 10.7 µM (active).

On to `COc1ccc(-c2c(-c3cc(OC)c(OC)c(OC)c3)noc2C)cn1`, for which the Potency result is “inactive”.

Take `O=C(CCCN1C(=O)/C(=C/c2ccccc2OC(F)F)SC1=S)Nc1cccnc1`: the Potency is 30.1 µM (active).

With `Nc1cc(=O)[nH]c(SCC(=O)Nc2cc(Cl)cc(Cl)c2)n1`, the Potency result was “inactive”.

For the molecule `Cc1ccccc1NC(=S)N=Nc1c(O)n(C)c2ccc(S(=O)(=O)N3CCOCC3)cc12`, the Potency result is “inactive”.

Take `COc1ccc(C(=O)Nc2ccc(-n3nncc3-c3ccc(OC)c(OC)c3)cc2)cc1`: the Potency entry was “inactive”.

Take `OC(CNCc1ccc(-c2ccccc2)cc1)c1ccccc1` (centres undefined): the Potency entry was “inactive”.

For `COc1cc(OC)c2c(-c3cccc(-c4ccc(NC(C)=O)cc4)c3)cc(=O)oc2c1`, the Potency result was “inactive”.
